# Results from PMC11062922 (Nature Chemical Biology, 2023).
# Like-named read-outs stand apart in the source and are kept apart here.
# Legend:
# Parameters in all cases: species or system human, MV4-11 + K-562 + COLO205 + SK-N-BE2 + OVCAR-8
# [1] = tested on: CDK16; settings: read-out: apparent Kd; compound concentrations:100 nM and 1000 nM (sheet 'Samples'); n = 1
# [2] = tested on: CDK2; settings: read-out: apparent Kd; compound concentrations:100 nM and 1000 nM (sheet 'Samples'); n = 1
# [3] = tested on: CDK9; settings: read-out: apparent Kd; compound concentrations:100 nM and 1000 nM (sheet 'Samples'); n = 1
# [4] = tested on: CLK1; settings: read-out: apparent Kd, n = 1
# [5] = tested on: CLK2; settings: read-out: apparent Kd; compound concentrations:100 nM and 1000 nM (sheet 'Samples'); n = 1
# [6] = tested on: CLK4; settings: read-out: apparent Kd, n = 1
# [7] = tested on: GSK3A; settings: read-out: apparent Kd; compound concentrations:100 nM and 1000 nM (sheet 'Samples'); n = 1
# [8] = tested on: GSK3B; settings: read-out: apparent Kd; compound concentrations:100 nM and 1000 nM (sheet 'Samples'); n = 1
# [9] = tested on: ICK; settings: read-out: apparent Kd; compound concentrations:100 nM and 1000 nM (sheet 'Samples'); n = 1
# [10] = tested on: NUAK2; settings: read-out: apparent Kd; compound concentrations:100 nM and 1000 nM (sheet 'Samples'); n = 1
# [11] = tested on: PRKCA; settings: read-out: apparent Kd; compound concentrations:100 nM and 1000 nM (sheet 'Samples'); n = 1
# [12] = tested on: PRKCB; settings: read-out: apparent Kd; compound concentrations:100 nM and 1000 nM (sheet 'Samples'); n = 1
# [13] = tested on: PRKCD; settings: read-out: apparent Kd; compound concentrations:100 nM and 1000 nM (sheet 'Samples'); n = 1
# [14] = tested on: PRKCI; settings: read-out: apparent Kd; compound concentrations:100 nM and 1000 nM (sheet 'Samples'); n = 1
# [15] = tested on: PRKCQ; settings: read-out: apparent Kd; compound concentrations:100 nM and 1000 nM (sheet 'Samples'); n = 1
# [16] = tested on: RPS6KA3; settings: read-out: apparent Kd; compound concentrations:100 nM and 1000 nM (sheet 'Samples'); n = 1
# [17] = tested on: RPS6KA6; settings: read-out: apparent Kd; compound concentrations:100 nM and 1000 nM (sheet 'Samples'); n = 1
# [18] = tested on: RPS6KB1; settings: read-out: apparent Kd; compound concentrations:100 nM and 1000 nM (sheet 'Samples'); n = 1
# [19] = tested on: SLK; settings: read-out: apparent Kd; compound concentrations:100 nM and 1000 nM (sheet 'Samples'); n = 1
# [20] = tested on: STK26; settings: read-out: apparent Kd; compound concentrations:100 nM and 1000 nM (sheet 'Samples'); n = 1
# [21] = tested on: VDAC3; settings: read-out: apparent Kd; compound concentrations:100 nM and 1000 nM (sheet 'Samples'); n = 1
# [22] = tested on: CDC7; settings: read-out: apparent Kd; compound concentrations: 100 nM and 1000 nM (sheet 'Samples'), CATDS: 8.1877579079801296E-2; n = 1
# [23] = tested on: CSNK1A1; settings: read-out: apparent Kd; compound concentrations: 100 nM and 1000 nM (sheet 'Samples'), CATDS: 0.113796385521925; n = 1
# [24] = tested on: CSNK1D; settings: read-out: apparent Kd; compound concentrations: 100 nM and 1000 nM (sheet 'Samples'), CATDS: 0.110842785331434; n = 1
# [25] = tested on: CSNK1E; settings: read-out: apparent Kd; compound concentrations: 100 nM and 1000 nM (sheet 'Samples'), CATDS: 9.8087772288550895E-2; n = 1
# [26] = tested on: ILK; settings: read-out: apparent Kd; compound concentrations: 100 nM and 1000 nM (sheet 'Samples'), CATDS: 8.2547383277030401E-2; n = 1
# [27] = tested on: NQO1; settings: read-out: apparent Kd; compound concentrations: 100 nM and 1000 nM (sheet 'Samples'), CATDS: 9.0275127229000399E-2; n = 1
# [28] = tested on: RIOK2; settings: read-out: apparent Kd; compound concentrations: 100 nM and 1000 nM (sheet 'Samples'), CATDS: 9.8590158992526697E-2; n = 1
# [29] = tested on: TP53RK; settings: read-out: apparent Kd; compound concentrations: 100 nM and 1000 nM (sheet 'Samples'), CATDS: 7.7480450425825395E-2; n = 1
# [30] = tested on: CDK10; settings: read-out: apparent Kd; compound concentrations:100 nM and 1000 nM (sheet 'Samples'); n = 1
# [31] = tested on: CDK17; settings: read-out: apparent Kd; compound concentrations:100 nM and 1000 nM (sheet 'Samples'); n = 1
# [32] = tested on: CDK1; settings: read-out: apparent Kd; compound concentrations:100 nM and 1000 nM (sheet 'Samples'); n = 1
# [33] = tested on: CDK4; settings: read-out: apparent Kd; compound concentrations:100 nM and 1000 nM (sheet 'Samples'); n = 1
# [34] = tested on: CDK5; settings: read-out: apparent Kd; compound concentrations:100 nM and 1000 nM (sheet 'Samples'); n = 1
# [35] = tested on: CDK6; settings: read-out: apparent Kd; compound concentrations:100 nM and 1000 nM (sheet 'Samples'); n = 1
# [36] = tested on: CDK7; settings: read-out: apparent Kd; compound concentrations:100 nM and 1000 nM (sheet 'Samples'); n = 1
# [37] = compound concentrations:100 nM and 1000 nM (sheet 'Samples')
smiles,measurement,setting,value
Cn1cc(C2=C(c3cn(CCCSC(=N)N)c4ccccc34)C(=O)NC2=O)c2ccccc21 [RO0318220-000],potency estimated from few doses,[1],1720 nM
same,potency estimated from few doses,[2],1070 nM
same,potency estimated from few doses,[3],694 nM
same,potency estimated from few doses,[4]; [37],785 nM
same,potency estimated from few doses,[5],434 nM
same,potency estimated from few doses,[6]; [37],1430 nM
same,potency estimated from few doses,[7],158 nM
same,potency estimated from few doses,[8],183 nM
same,potency estimated from few doses,[9],1720 nM
same,potency estimated from few doses,[10],1420 nM
same,potency estimated from few doses,[11],41.5 nM
same,potency estimated from few doses,[12],105 nM
same,potency estimated from few doses,[13],58.4 nM
same,potency estimated from few doses,[14],2280 nM
same,potency estimated from few doses,[15],121 nM
same,potency estimated from few doses,[16],1300 nM
same,potency estimated from few doses,[17],33.8 nM
same,potency estimated from few doses,[18],419 nM
same,potency estimated from few doses,[19],2100 nM
same,potency estimated from few doses,[20],1480 nM
same,potency estimated from few doses,[21],2310 nM
CCc1c(C)nc2sc3c(N)ncnc3c2c1C [RO4493944-000],potency estimated from few doses,[22],1870 nM
same,potency estimated from few doses,"[4]; compound concentrations: 100 nM and 1000 nM (sheet 'Samples'), CATDS: 0.173131615518303",453 nM
same,potency estimated from few doses,"[6]; compound concentrations: 100 nM and 1000 nM (sheet 'Samples'), CATDS: 0.128777290310437",724 nM
same,potency estimated from few doses,[23],903 nM
same,potency estimated from few doses,[24],949 nM
same,potency estimated from few doses,[25],1220 nM
same,potency estimated from few doses,[26],1830 nM
same,potency estimated from few doses,[27],1460 nM
same,potency estimated from few doses,[28],1200 nM
same,potency estimated from few doses,[29],2190 nM
CC(=O)Nc1cccc(C#Cc2cncnc2Nc2ccc(OCc3cccc(F)c3)c(Cl)c2)c1 [GW703087X],potency estimated from few doses,[30],1540 nM
COc1ccc(F)cc1C(=O)c1cnc(NC2CCN(S(C)(=O)=O)CC2)nc1N [RO4517872-000],potency estimated from few doses,[30],915 nM
same,potency estimated from few doses,[1],74.1 nM
same,potency estimated from few doses,[31],75.1 nM
same,potency estimated from few doses,[32],402 nM
same,potency estimated from few doses,[2],62.7 nM
same,potency estimated from few doses,[33],1200 nM
same,potency estimated from few doses,[34],221 nM
same,potency estimated from few doses,[35],1680 nM
same,potency estimated from few doses,[36],1460 nM
same,potency estimated from few doses,[3],246 nM
same,potency estimated from few doses,[9],347 nM
same,potency estimated from few doses,[19],1280 nM
